HCMV inh – qHTS Assay for inhibitors of the human cytomegalovirus (HCMV) | HFF cells, HCMV-luciferase reporter, 72 h; stronger effect = lower value | AID 1259415, 2018 | hit rate 4.5% among 410,000 | activity change, negative = inhibition, % at 57.5 µM; in the data active = activity change below about -60%; inconclusive = no clear call, values can overlap the other calls; inactive = above about -39%
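Luciferase read-out from HCMV-luciferase-infected HFFs (MOI 1 PFU/cell) 72 h post infection at 37C; compounds added after 16 h cell attachment; activity normalized between buffer-only basal and Salinomycin (10uM) inhibitor controls.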
Pf growth 96h – Primary qHTS for delayed death inhibitors of the malarial parasite plastid, 96 hour incubation; P. falciparum luciferase reporter growth, 96 h; Potency, µM (doses to about 28.7 µM), for the others: at the highest dose activity change, negative = inhibition, hits mostly inhibitors; hit rate 6.9% among 320,000; also: potency is read from the fitted curve at half-maximal effect
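Erythrocytes infected with luciferase-expressing P. falciparum were dispensed at 2% hematocrit and 0.05% parasitemia (final), then incubated with compounds 96 hours at 37 C in 5% CO2. Luminescence after detection reagent addition reported growth.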
HCV inh – qHTS Assay for Inhibitors of Hepatitis C Virus (HCV); Huh7.5.1 HCVcc-Cre infection, luciferase reporter, 44 h; Potency, µM (top dose mostly 41.8 µM), inactives show at the highest dose activity change, negative = inhibition, actives largely listed as inhibitors; hit rate 3.4% among 340,000; AID 651820, 2012; also: potency is read from the fitted curve at half-maximal effect
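Cells (1,000/well) were plated 4 h before compound, then infected with HCVcc-Cre virus (~0.5 moi). After 44 h further culture, infection was read as luciferase luminescence following a 15 min substrate incubation at room temperature.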
Pf growth 48h – Primary qHTS for delayed death inhibitors of the malarial parasite plastid, 48 hour incubation; P. falciparum luciferase growth in erythrocytes, 48 h; Potency, µM (top dose mostly 28.7 µM), for the others: at the highest dose activity change, negative = inhibition, most hits filed as inhibitors; hit rate 5.9% among 310,000; also: potency is read from the fitted curve at half-maximal effect
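Growth was read as firefly luciferase luminescence after a 48 h, 37 C, 5% CO2 exposure of compounds to reporter-bearing P. falciparum cultures (0.1% parasitemia, 2% hematocrit final) in Albumax-supplemented RPMI 1640.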
* hit, by the source's call; u = inconclusive; x = no result shown. In the library only some 13% were active in any assay of this set; here they are far more common. Unless noted, calls follow the shape of the dose curve; as a rule, active = well fitted inhibition curve with a large enough effect; inconclusive = small, poorly fitted or top-dose-only effect, or another doubt; inactive = no such curve, though single readings can be large or run the other way. % is scaled to controls: 0 for no effect and ±100 for the full control effect.

SMILES	HCMV inh	Pf growth 96h	HCV inh	Pf growth 48h
CCc1cc(=O)oc2cc(C)cc(OCC(=O)NC(Cc3c[nH]c4ccc(O)cc34)C(=O)O)c12 (stereo unspecified)	6	-25%	-1%	-9%
O=C(CCc1nnc(-c2ccc(-c3ccccc3)cc2)o1)NCCc1ccccn1	-13	u	5%	7%
CN(C)c1ccc(-c2nn3c(-c4ccc(Cl)cc4)nnc3s2)cc1	-1	u	8%	-8%
CCN(C(=O)c1ccco1)c1nc(-c2ccc(OC)cc2)cs1	92	u	22µM*	-15%
C=CCc1ccccc1OCC(O)CN1CCN(c2ccc(OC)cc2)CC1 (stereo unspecified)	-23	6.6µM*	u	1%
O=C(/C=C/c1cccs1)N1CCC2(CC1)Oc1ccc(Cl)cc1C(=O)C21CC(c2cccnc2)=NO1 (stereo unspecified)	-13	12µM*	u	13µM*
Cc1cc(Br)c2c(c1)/C(=C/C(=O)c1cccs1)C(=O)N2	-6	u	u	-25%
Cc1cccc(-c2nc(C(N)=O)c3c(n2)n(-c2ccc4c(c2)OCO4)c(=O)n3C)c1	7	x	x	x
O=C(O)CN1C(=O)NC2(CCCc3ccccc32)C1=O (stereo unspecified)	-11	24%	2%	29%
CC(C)CC(C)c1cc(N)nc2nc3ccccc3n12 (stereo unspecified)	10	12µM*	-14%	10µM*
Cc1ccc(C)c(NC(=O)CCC(=O)N/N=C/c2ccc[nH]2)c1	-91*	u	3.5µM*	u
COC(=O)C1(CC2CC(c3cccc(Br)c3)=NO2)CCN(C(=O)OC(C)(C)C)CC1 (stereo unspecified)	23	0%	-9%	u
CC(C)c1ccc(C(C(=O)NC2CCCCC2)N(C(=O)c2csnn2)C2CC2)cc1 (stereo unspecified)	-27	11%	22%	13µM*
COc1ccc(CN2CCCC(CNC(=O)c3ccc(F)cc3)C2)c(F)c1 (stereo unspecified)	u	1.9µM*	6%	-25%
COc1ccc(OCc2nc3c4c(-c5ccc(OC)cc5)c(-c5ccc(OC)cc5)oc4ncn3n2)cc1	3	x	x	x
CCC(C)NC(=O)c1cn(CC)c2ccc(S(=O)(=O)N3CCCCC3)cc2c1=O (stereo unspecified)	-31	0%	7%	u
Cc1[nH]nc(-c2ccc(OCc3cnn(-c4ccccc4)c3)cc2O)c1Oc1ccc(F)cc1	-76*	9.3µM*	u	u
Cc1noc(Cn2c(=O)c3ccccc3n(CC(=O)Nc3ccc(F)cc3F)c2=O)n1	-2	x	x	x
COc1ccc(N=C2C(=O)N3c4c(cccc42)C(C)=CC3(C)C)cc1	-63*	12µM*	u	u
CC(=O)Nc1nnc(SCC(=O)N2C(C)CCCC2C)s1 (stereo unspecified)	8	12µM*	4%	3%
CSc1nc(N)c2c3c(sc2n1)COC(C(C)C)C3 (stereo unspecified)	-9	5.2µM*	-7%	x
COc1ccc(C2c3cc(OC)c(OC)cc3CC(=O)N2c2ccc(C)c(F)c2)cc1 (stereo unspecified)	13	x	x	x
Cc1ccc(S(=O)(=O)Nc2ccc3c(c2)C(=O)N([C@@H](C)CO)C[C@@H](C)[C@@H](CN(C)C(=O)NC2CCCCC2)OCCCC[C@H](C)O3)cc1	-4	x	x	x
O=C(c1ccc2c(=O)n3c(nc2c1)CCCCC3)N1CCCCC1	-4	-23%	-1%	21%
CO[C@@H]1CN(C)C(=O)c2ccc(NC(=O)C3CCCC3)cc2OC[C@@H](C)N(Cc2ccc(F)cc2)C[C@H]1C	-63*	x	x	x
SMILES	HCMV inh	Pf growth 96h	HCV inh	Pf growth 48h
COc1ccc(Cl)cc1C(=O)CSc1nnnn1C1CCCC1	-16	u	u	-20%
Cn1nnc(NC(=O)c2ccc3ccccc3c2)n1	34	u	-22%	u
Cc1cnc(C(=O)Nc2cccc3cccnc23)cn1	-89*	4%	u	0.37µM*
CCOc1ccc(NC(=O)CCNS(=O)(=O)c2ccc3c(c2)CCCC(=O)N3)cc1	1	x	x	x
CCCC(=O)NC(c1ccco1)c1cc([N+](=O)[O-])c2cccnc2c1O (stereo unspecified)	-64*	15%	-5%	u
Cc1ccc(CSc2nnc(-c3ccncc3)n2N)cc1	u	-14%	15%	3%
O=C(NC(Cc1ccccc1)c1nc2ccccc2[nH]1)c1cccc([N+](=O)[O-])c1 (stereo unspecified)	-26	12µM*	u	u
CCN(CC)S(=O)(=O)c1ccc(N2CCCC2)c(NC(=O)c2ccccc2OC)c1	-36	10µM*	-23%	u
O=S(=O)(NCc1ccccc1)c1cc(Br)ccc1Br	-27	x	x	x
COc1ccccc1N1CCN(C(=O)c2sc3nc(-c4ccc(F)cc4)cn3c2C)CC1	-61*	u	4.5µM*	u
COc1ccc(S[C@]2(C(=O)N3CCCC3)CC(=O)N(c3ccccc3)[C@@H]2c2ccc(OC)cc2)cc1	-25	x	x	x
Cc1ccc(-c2csc(NC(=O)c3ccco3)n2)cc1C	43	0.59µM*	u	20%
CCN(CC)CCNC(=O)c1c(O)c2ccccc2n(Cc2ccccc2)c1=O	22	4.1µM*	u	12µM*
Cc1ccc(OCc2cc(=O)n3cc(C)sc3n2)c(NC(=O)c2ccco2)c1	-10	x	x	x
CN(CC(=O)Nc1cccc(F)c1)C(=O)c1cn(-c2ccccc2)nc1-c1cccs1	-17	x	-26%	x
Cc1ccc(N(CCC#N)C(=O)CCl)cc1C	-100*	u	10µM*	9.3µM*
Cn1nc(C(=O)Nc2ccc(S(=O)(=O)NCc3ccco3)cc2)c2ccccc2c1=O	86	12µM*	u	u
CCOc1ccc(CCN2CN(C3CCCCC3)CNC2=S)cc1OCC	76	-29%	4%	u
CCNC(=O)c1c(NC(=O)Cc2coc3cc(C)cc(C)c23)sc2c1CCCC2	17	x	x	x
COc1ccc(C(=O)Oc2c(Sc3ccccc3)c(C)nn2-c2ccccc2)cc1OC	-17	x	x	x
COc1ccc(-n2nnnc2SCC(=O)Nc2cc(OC)c([N+](=O)[O-])cc2C)cc1	-21	2.9µM*	u	u
N#Cc1ccsc1NC(=O)c1cccc([N+](=O)[O-])c1	27	11%	10µM*	3%
O=C(CCCn1c(=O)c2cccn2c2ccccc21)Nc1cc(C(F)(F)F)ccc1Cl	56	x	x	x
CC(C)c1ccc(S(=O)(=O)c2cn(CC(=O)Nc3ccc(F)cc3)c3ccccc3c2=O)cc1	-107*	x	x	x
COc1ccccc1Cc1nc2ccccc2nc1SCC(=O)Nc1cccc(Cl)c1C	20	x	x	x
COc1ccc(-c2csc(NC(=O)C3=NN(c4ccccc4)C(=O)CC3)n2)cc1	-32	u	7.1µM*	u
Cc1nn(CCC(=O)NCc2cccc(Br)c2)c(=O)c2nn(-c3ccccc3)c(C)c12	-8	x	x	x
Cc1ccc(CCC(=O)Nc2ccc([N+](=O)[O-])cc2Cl)o1	-2	u	u	-6%
CCOC(=O)c1cccc(NC(=O)CCCn2c(C)c3cnn(-c4ccccc4)c(=O)c3c2C)c1	-5	x	x	x

Assay outcomes (PubChem BioAssay)
